Experimental data: PubChem BioAssay (EPA / NIEHS)
Calls of active or inactive are those of the source. Rule for the calls: active = hit-call score of the fitted dose curve at least 0.9, where 1 is the maximum; inactive = score below 0.9.

The compounds below were run on Interleukin-8 (IL8), CXCL8 (gene 3576) (assay: BSK_SAg_IL8: BioMAP Diversity Plus: SAg Assay for Interleukin-8 (IL8) Biomarker Activity (AID 2283094)). Conditions: primary human HUVEC with PBMC; actives raise or lower the signal.
Procedure: BSK_SAg is a cell-based, multiplexed-readout assay that uses umbilical vein endothelium and peripheral blood mononuclear cells, a human vascular primary cell co-culture, with measurements taken at 24 hours after chemical dosing in a 96-well plate.BSK_SAg_IL8 is an assay component measured in the BSK_SAg assay. It measures IL-8 antibody related to regulation of gene expression using ELISA technology.Data from the assay component BSK_SAg_IL8 was analyzed into 1 assay endpoint. This assay endpoint, BSK_SAg_IL8, was analyzed with bidirectional fitting relative to DMSO as the negative control and baseline of activity. Using a type of binding reporter, gain or loss-of-signal activity can be used to understand changes in the signaling as they relate to the gene CXCL8. Furthermore, this assay endpoint can be referred to as a primary readout, because this assay has produced multiple assay endpoints where this one serves a signaling function. To generalize the intended target to other relatable targets, this assay endpoint is annotated to the cytokine intended target family, where the subfamily is interleukins.
The levels of cell surface (or secreted, indicated by the prefix "s") biomarker endpoints were measured by ELISA. Overt cytotoxicity to cells in confluent adherent cultures (all systems other than the BT system) was assessed by measuring total protein levels using sulforhodamine B (SRB) staining in parallel cultures at the time of biomarker measurements, indicated as SRB endpoints. For proliferation assays for adherent cell types, individual cell types are cultured at sub-confluence and relative cell numbers quantified by SRB staining at time points optimized for each system (48 h: 3C and CASM3C systems; 72 h: BT and HDF3CGF systems; 96 h: SAg system). SRB was performed by staining cells with 0.1% SRB after fixation with 10% TCA and reading wells at 560 nm.Viability and proliferation of PBMC (T cells) was quantified by Alamar Blue reduction for the SAg and BT systems. For PBMC viability (referred to as PBMC Cytotoxicity within the assay endpoint names), cells were plated (75,000/well in a 96-well plate) and then chemical samples added for 1 h before addition of activators, SEB and TSST-1 (20 ng/mL final concentration each). Cells were incubated for 90 h. Then, Alamar Blue (20 uL/well) (Invitrogen, Cat DAL1100) was added for 6 h, and the plates were read with a fluorescence microplate reader at 546/580 nm (excitation/emission). For PBMC proliferation, cells were plated and activated as above but incubated for only 16 h prior to addition of Alamar Blue. Plates were read after 6 h.

Row | Structure (SMILES) | outcome | AC50
1 | CC=Cc1ccc(O)c(OC)c1 | inactive | –
2 | CCOC(=O)CCC(=O)OCC | inactive | –
3 | COc1cc(C=O)ccc1O | inactive | –
4 | O=c1c(O)c(-c2ccc(O)c(O)c2)oc2cc(O)cc(O)c12 | inactive | –
5 | Cc1nc(C)nc(N2C[C@@H](C)N(c3ccnc([C@@H](C)O)n3)[C@@H](C)C2)n1 | inactive | –
6 | c1cc(-c2ccncc2)ccn1 | inactive | –
7 | COC(=O)c1ccc(O)cc1 | inactive | –
8 | CCCCCC(=O)O | inactive | –
9 | COc1ccc(C)cc1N | inactive | –
10 | NS(=O)(=O)c1cc2c(cc1Cl)NCNS2(=O)=O | inactive | –
11 | OC[C@@H](O)[C@@H](O)[C@H](O)[C@H](O)CO | inactive | –
12 | CCOc1ccc2c(c1)C(C)=CC(C)(C)N2 | inactive | –
13 | Nc1ccc(S(=O)(=O)c2ccc(N)cc2)cc1 | inactive | –
14 | O=C(N[C@@H](Cc1ccccc1)[C@@H](O)C(=O)N1C[C@@H](O)[C@@H](O)C1)c1cc2cc(Cl)ccc2[nH]1 | inactive | –
15 | CN1CCCC1=O | inactive | –
16 | O=C(OCCCCCOC(=O)c1ccccc1)c1ccccc1 | inactive | –
17 | Cc1ccc(N(C)C)cc1 | inactive | –
18 | O=[N+]([O-])C(CO)(CO)CO | inactive | –
19 | NC(=O)Cn1c(=O)cc(CCN2CCN(c3nccc4sccc34)CC2)c2ccc(F)cc21 | inactive | –
20 | Cc1c(C(=O)O)c(O)cc2c1C(=O)c1c(O)c([C@@H]3O[C@H](CO)[C@@H](O)[C@H](O)[C@H]3O)c(O)c(O)c1C2=O | inactive | –

Row | Structure (SMILES) | outcome | AC50
21 | COc1ccc(S(=O)(=O)N2C(=O)[C@@](c3ccccc3OC)(N3C[C@H](O)C[C@H]3C(=O)N(C)C)c3cc(Cl)ccc32)c(OC)c1 | – | 20 µM (active)
22 | COCCOC[C@H](CC1(C(=O)NC2CCC(C(=O)O)CC2)CCCC1)C(=O)Oc1ccc2c(c1)CCC2 (stereo not given in full) | inactive | –
23 | C=CCc1ccc(O)c(OC)c1 | inactive | –
24 | NCC1(Cc2noc(=O)[nH]2)CCCCC1 | inactive | –
25 | COc1cc(S(=O)(=O)O)c(C)cc1N=Nc1c(O)ccc2cc(S(=O)(=O)O)ccc12 | inactive | –
26 | Cc1ccc2ncccc2c1 | inactive | –
27 | CCCCCCCC=O | inactive | –
28 | CN1CCN(Cc2cc(-c3ccc4[nH]c(=O)oc4c3)co2)[C@@H](c2ccc(F)cc2)C1 | – | 9.71 µM (active)
29 | Oc1ccc2ccccc2c1N=Nc1ccccc1 | inactive | –
30 | Nc1ccccc1N | inactive | –
31 | Cc1cccc([N+](=O)[O-])c1C | inactive | –
32 | Nc1nc(N)c2nc(CNc3ccc(C(=O)N[C@@H](CCC(=O)O)C(=O)O)cc3)cnc2n1 | inactive | –
33 | Cc1cc(NC(=O)C(=O)O)cc(C)c1Oc1ccc(O)c2c1CCC2 | inactive | –
34 | CC(CO)OC(C)CO (stereo not given) (tested in a mixture with another compound) | inactive | –
35 | COc1cc(-c2nc(NC(=O)c3cc4cc(C)cc(C)c4n3CC(=O)O)sc2CCC2CCCCC2)c(OC)cc1Cl | – | 16.9 µM (active)
36 | COc1ccc2c(c1)c(CC(=O)O)c(C)n2C(=O)c1ccc(Cl)cc1 | inactive | –
37 | CCNc1cccc(C)c1 | inactive | –
38 | CCCCCCCCCCO | inactive | –
39 | Cc1cccc(Nc2cc(Cl)nc(SCC(=O)O)n2)c1C | inactive | –
40 | CCCCN(CCCC)CCCC | inactive | –
